Experimental data reported in PubChem BioAssay (NCI).
About 79,000 compounds went through this panel and 15% of them were active in at least one assay; those are over-represented in the sample as a whole. A number with no mark means an inactive call. Activity calls are given as the source filed them. No stated cut-off is given here; in the data, active means growth inhibition above about 70%; inactive means the rest.

Test: NCI Yeast Anticancer Drug Screen. Data for the mec2-1 strain (AID 157)
Details: S. cerevisiae mec2-1 strain, at 50.0 µM (retest, dose inferred, filed as 5.0), active compounds read high
Summary of the method: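 Strain: mec2-1 (DNA repair/cell cycle alteration). Compound exposure, then growth measured; inhibition expressed relative to vehicle.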

Row | Structure (SMILES) | growth inhibition
1 | C=C(CCC(C)C1CCC2(C)C3=C(CC(O)C12C)C1(C)CCC(O)C(C)(C)C1CC3)C(C)C(=O)O (stereo not given) | 91% (active)
2 | CC(=O)O[C@H]1CC[C@]2(C)C3=CC[C@]4(C)[C@@H](C(C)=O)CC[C@H]4[C@@]34C=C[C@]2(C1)C1C(=O)OC(=O)C14 (stereo not given in full) | 6%
3 | CCC1(c2ccc(N3C(=O)c4ccccc4C3=O)cc2)CCC(=O)NC1=O (stereo not given) | -24%
4 | O=C(NNS(=O)(=O)c1ccccc1)Nc1ccccc1 | -11%
5 | CCN(CC)CCNc1c(C)ccc2cccnc12 | -4%
6 | CCOC(=O)CCC(NC(=O)c1ccc(NC(OC)c2nc3cc(C(F)(F)F)ccc3nc2-c2ccccc2)cc1)C(=O)OCC (stereo not given) | 78% (active)
7 | CCCC(O)C[N+](=O)[O-] (stereo not given) | 6%
8 | O=C(Nc1cccc(Br)c1)Oc1cccc2cccnc12 | 99% (active)
9 | C=C1CC(C)(COc2ccc3c(C)c(C)c(=O)oc3c2C)OC1=O (stereo not given) | 90% (active)
10 | Cc1cc(Br)c(N2C3=C(CC4=C2CCCC4=O)C(=O)CCC3)c(Br)c1 | 89% (active)
11 | CCN(CC)CC(O)CNc1ccc(C)c2sc3ccccc3c(=O)c12 (stereo not given) | 99% (active)
12 | COC1/C=C/OC2(C)Oc3c(C)c(O)c4c(c3C2=O)C(=O)C=C(NC(=O)/C(C)=C\C=C\C(C)C(OC=O)C(C)C(O)C(C)C(OC(C)=O)C1C)C4=O (stereo not given) | 3%
13 | OC(c1cc2ccccc2o1)c1cc2ccccc2s1 (stereo not given) | 94% (active)
14 | Nc1nnc(-c2cc([N+](=O)[O-])cc([N+](=O)[O-])c2)o1 | -5%
15 | CC1SC(=S)N(c2ccc(Cl)cc2)C1=O (stereo not given) | 31%
16 | CCCCCCCCCC(=O)NN=C(C)C | 45%
17 | O=C(/C=C/c1ccccc1)C1(c2ccccc2)CC1 | -42%
18 | Nc1n[n+](-c2ccccc2)no1 | 46%
19 | N#CC(C#N)=C(c1ccccc1)c1ccccc1 | 100% (active)
20 | CS(=O)(=O)OCCCN(CCCOS(C)(=O)=O)c1ccc(C=Nc2ccc(-c3csc(COc4ccc(Br)cc4Br)n3)cc2)cc1 | 83% (active)

Row | Structure (SMILES) | growth inhibition
21 | CSc1ncnc2ncn(C3OC(CO)C(O)C3O)c12 (stereo not given) | -2%
22 | CNC(=O)c1ccc(OC)cc1C1(O)c2ccccc2CCc2ccccc21 | 49%
23 | O=[N+]([O-])c1ccc(Oc2c(Cl)cccc2Cl)cc1 | -5%
24 | CN(C)C(=O)c1ccc(SC(=S)NCc2ccccc2)cc1 | 100% (active)
25 | CC(C)c1ccc(C(=O)OC2CCCCC2)cc1 | 100% (active)
26 | O=C(Nc1ccc(C(=O)c2ccccc2)cc1)Nc1ccc(Cl)c(Cl)c1 | 97% (active)
27 | O=C1c2ccccc2C(=O)c2sc(Nc3ccc(Cl)cc3)nc21 | 99% (active)
28 | O=C1NC(=O)N(c2ccc([N+](=O)[O-])cc2)C1=O | 2%
29 | CCN(CC)CCNc1nc(N)c2nc(-c3ccccc3)c(-c3ccccc3)nc2n1 | 22%
30 | CCCCCCCCOc1ccc(/C=C/C(C)=N/NC(N)=NC)cc1OC | 99% (active)
31 | CC1=NN(C(=O)c2ccc(Cl)cc2)C(=O)C1N=Nc1ccc(S(=O)(=O)Nc2ncccn2)cc1 (stereo not given) | 51%
32 | CCOC(=O)C(Br)C(Br)c1cccc([N+](=O)[O-])c1 (stereo not given) | 100% (active)
33 | Cc1ccccc1N1CCN(c2c3c(nc4ccccc24)CCCCC3)CC1 | 94% (active)
34 | O=S(=O)(O)SCCNCCCCCC1CCCCC1 | 94% (active)
35 | CC([N+](=O)[O-])C1(O)C(=O)c2cccc3cccc1c23 (stereo not given) | 100% (active)
36 | CCS(CC)(CC)CC1CCCC2=CCC(P(=O)(c3ccccc3)c3ccccc3)CC21 (stereo not given) | 18%
37 | O=C(O)C(CS)Nc1c2ccccc2nc2ccccc12 (stereo not given) | 64%
38 | CCCCCCCCCCCC1C(C#N)C(=O)NC(=O)C1C#N (stereo not given) | 92% (active)
39 | O=C(O)CCSSCCCCCS(=O)O | 10%
40 | CC(C)CNc1cc(Cl)nc(N)n1 | 1%

Same assay, conditions: S. cerevisiae mec2-1 strain, at 50.0 µM, active compounds read high

Row | Structure (SMILES) | growth inhibition
41 | C=C(CCC(C)C1CCC2(C)C3=C(CC(O)C12C)C1(C)CCC(O)C(C)(C)C1CC3)C(C)C(=O)O (stereo not given) | 83% (active)
42 | CC(=O)O[C@H]1CC[C@]2(C)C3=CC[C@]4(C)[C@@H](C(C)=O)CC[C@H]4[C@@]34C=C[C@]2(C1)C1C(=O)OC(=O)C14 (stereo not given in full) | 20.7%
43 | CCC1(c2ccc(N3C(=O)c4ccccc4C3=O)cc2)CCC(=O)NC1=O (stereo not given) | -13.2%
44 | O=C(NNS(=O)(=O)c1ccccc1)Nc1ccccc1 | 5.85%
45 | CCN(CC)CCNc1c(C)ccc2cccnc12 | 35.9%
46 | CCOC(=O)CCC(NC(=O)c1ccc(NC(OC)c2nc3cc(C(F)(F)F)ccc3nc2-c2ccccc2)cc1)C(=O)OCC (stereo not given) | 93.2% (active)
47 | CCCC(O)C[N+](=O)[O-] (stereo not given) | 13.2%
48 | O=C(Nc1cccc(Br)c1)Oc1cccc2cccnc12 | 89.8% (active)
49 | C=C1CC(C)(COc2ccc3c(C)c(C)c(=O)oc3c2C)OC1=O (stereo not given) | -75.4%
50 | Cc1cc(Br)c(N2C3=C(CC4=C2CCCC4=O)C(=O)CCC3)c(Br)c1 | 97.8% (active)
51 | CCN(CC)CC(O)CNc1ccc(C)c2sc3ccccc3c(=O)c12 (stereo not given) | 99.8% (active)
52 | COC1/C=C/OC2(C)Oc3c(C)c(O)c4c(c3C2=O)C(=O)C=C(NC(=O)/C(C)=C\C=C\C(C)C(OC=O)C(C)C(O)C(C)C(OC(C)=O)C1C)C4=O (stereo not given) | 53.5%
53 | OC(c1cc2ccccc2o1)c1cc2ccccc2s1 (stereo not given) | 75.2% (active)
54 | Nc1nnc(-c2cc([N+](=O)[O-])cc([N+](=O)[O-])c2)o1 | 14.6%
55 | CC1SC(=S)N(c2ccc(Cl)cc2)C1=O (stereo not given) | 80.7% (active)
56 | CCCCCCCCCC(=O)NN=C(C)C | 83.2% (active)
57 | O=C(/C=C/c1ccccc1)C1(c2ccccc2)CC1 | 60.9%
58 | Nc1n[n+](-c2ccccc2)no1 | 33.4%
59 | N#CC(C#N)=C(c1ccccc1)c1ccccc1 | 99.5% (active)
60 | CS(=O)(=O)OCCCN(CCCOS(C)(=O)=O)c1ccc(C=Nc2ccc(-c3csc(COc4ccc(Br)cc4Br)n3)cc2)cc1 | 92.8% (active)

Row | Structure (SMILES) | growth inhibition
61 | CSc1ncnc2ncn(C3OC(CO)C(O)C3O)c12 (stereo not given) | 3.55%
62 | CNC(=O)c1ccc(OC)cc1C1(O)c2ccccc2CCc2ccccc21 | 45%
63 | O=[N+]([O-])c1ccc(Oc2c(Cl)cccc2Cl)cc1 | -11.7%
64 | CN(C)C(=O)c1ccc(SC(=S)NCc2ccccc2)cc1 | 97% (active)
65 | CC(C)c1ccc(C(=O)OC2CCCCC2)cc1 | 9.4%
66 | O=C(Nc1ccc(C(=O)c2ccccc2)cc1)Nc1ccc(Cl)c(Cl)c1 | 95.2% (active)
67 | O=C1c2ccccc2C(=O)c2sc(Nc3ccc(Cl)cc3)nc21 | 92.9% (active)
68 | O=C1NC(=O)N(c2ccc([N+](=O)[O-])cc2)C1=O | 1.1%
69 | CCN(CC)CCNc1nc(N)c2nc(-c3ccccc3)c(-c3ccccc3)nc2n1 | 15.5%
70 | CCCCCCCCOc1ccc(/C=C/C(C)=N/NC(N)=NC)cc1OC | 99% (active)
71 | CC1=NN(C(=O)c2ccc(Cl)cc2)C(=O)C1N=Nc1ccc(S(=O)(=O)Nc2ncccn2)cc1 (stereo not given) | 13.2%
72 | CCOC(=O)C(Br)C(Br)c1cccc([N+](=O)[O-])c1 (stereo not given) | 99.8% (active)
73 | Cc1ccccc1N1CCN(c2c3c(nc4ccccc24)CCCCC3)CC1 | 97% (active)
74 | O=S(=O)(O)SCCNCCCCCC1CCCCC1 | 22.5%
75 | CC([N+](=O)[O-])C1(O)C(=O)c2cccc3cccc1c23 (stereo not given) | 58.5%
76 | CCS(CC)(CC)CC1CCCC2=CCC(P(=O)(c3ccccc3)c3ccccc3)CC21 (stereo not given) | 78.7% (active)
77 | O=C(O)C(CS)Nc1c2ccccc2nc2ccccc12 (stereo not given) | 39.5%
78 | CCCCCCCCCCCC1C(C#N)C(=O)NC(=O)C1C#N (stereo not given) | 5.4%
79 | O=C(O)CCSSCCCCCS(=O)O | -1.9%
80 | CC(C)CNc1cc(Cl)nc(N)n1 | 92.3% (active)
